# Screening data deposited in PubChem by National Center for Advancing Translational Sciences (NCATS).
# RORgamma inh – qHTS for inhibitors of ROR gamma transcriptional activity; hit rate 5.4% among 310,000; Potency, µM (top dose mostly 53.6 µM), actives largely listed as inhibitors; Drosophila S2 Gal4-RORgamma UAS-luciferase reporter, 20 h; AID 2551, 2010; also: nearly all actives have a fitted effect of over 60% in size
# Target sequence (P51450 whole entry, looked up, the tested form may be a part): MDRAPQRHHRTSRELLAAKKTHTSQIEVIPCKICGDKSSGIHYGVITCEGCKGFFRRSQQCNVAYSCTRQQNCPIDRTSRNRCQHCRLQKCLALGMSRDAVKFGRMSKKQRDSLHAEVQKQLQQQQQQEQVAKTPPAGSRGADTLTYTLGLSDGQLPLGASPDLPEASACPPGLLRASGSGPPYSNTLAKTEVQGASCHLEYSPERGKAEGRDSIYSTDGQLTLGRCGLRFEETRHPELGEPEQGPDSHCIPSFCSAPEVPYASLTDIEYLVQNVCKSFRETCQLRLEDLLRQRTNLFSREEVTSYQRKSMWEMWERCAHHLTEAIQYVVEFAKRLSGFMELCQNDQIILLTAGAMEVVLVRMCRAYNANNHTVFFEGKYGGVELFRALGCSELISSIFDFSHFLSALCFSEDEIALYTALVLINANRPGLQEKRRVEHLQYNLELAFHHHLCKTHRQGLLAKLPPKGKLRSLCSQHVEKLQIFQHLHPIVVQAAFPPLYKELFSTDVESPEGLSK
#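 Schneider cells (Drosophila), stable Gal4 DBD–ROR gamma + UAS-luc; 1 hr cmpd preincubation; Cu2+ induction 700 uM final; 20 hr ambient; luminescence.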
# TDP1 inh – qHTS Assay for Inhibitors of Tyrosyl-DNA Phosphodiesterase (TDP1) | Tyrosyl-DNA phosphodiesterase 1 (Homo sapiens), Q9NUW8 | recombinant TDP1, AlphaScreen DNA substrate cleavage | Potency, µM (doses to about 130 µM), hits mostly inhibitors | hit rate 0.28% among 350,000 | AID 485290, 2010; also: nearly all actives have a fitted effect of over 40% in size
#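 Recombinant E. coli-expressed Tdp1 (1 nM) preincubated with compound 15 min at RT, then 5'-biotin/3'-phosphotyrosine-FITC DNA substrate (15 nM) added for 5 min. AlphaScreen beads (10 ug/ml) added, 10 min RT; tyrosine-FITC cleavage read as signal loss.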
# TDP1 cell noCPT – qHTS for Inhibitors of human tyrosyl-DNA phosphodiesterase 1 (TDP1): qHTS in cells in absence of CPT; hit rate 15% among 420,000; DT40 Tdp1-/- hTDP1 cells, no CPT, ATP luminescence, 48 h; Potency, µM (doses to about 46.2 µM), actives largely listed as inhibitors; also: nearly all actives have a fitted effect of over 55% in size
#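 Readout: luminescence from CellTiter-Glo after 30 min in the dark at RT. Cells: DT40 Tdp1-/- with stable hTDP1, 400/well. Exposure: compounds alone, ≥48 hr, 37 °C.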
# DT40 TDP1 CPT – qHTS for Inhibitors of human tyrosyl-DNA phosphodiesterase 1 (TDP1): qHTS in cells in presence of CPT. chicken DT40 Tdp1-/-;hTDP1 cells + 20 nM CPT, ATP luminescence, 48 h. Potency, µM (series often up to 46.2 µM), actives largely listed as inhibitors. hit rate 12% among 420,000; also: nearly all actives have a fitted effect of over 55% in size
#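 Cell growth measured by CellTiter-Glo luminescence after a minimum 48 h, 37 C compound exposure with 20 nM CPT in Tdp1-knockout DT40 cells stably expressing hTDP1, seeded 400/well; qHTS titration format.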
# Gal4-VP16 FLuc – VP16 counterscreen qHTS for inhibitors of ROR gamma transcriptional activity; Drosophila S2 Gal4-VP16 UAS-luciferase, luminescence, 20 h; hit rate 3.5% among 310,000; Potency, µM (doses to about 53.6 µM), usual class: inhibitors; AID 2546, 2010;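 also: Gal4-VP16 expression switched on by copper sulfate through the metallothionein promoter; nearly all actives have a fitted effect of over 50% in size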
# Numbers stand for hits; i = inactive; ? = inconclusive; nt = no result shown; ! = not confirmed by another sample; [ ] = remark or other dose. An excerpt weighted towards active compounds, which were near 19% of everything screened. Calls follow the shape of the dose curve; as a rule, active = well fitted curve in the direction sought with a large enough effect; inconclusive = small, poorly fitted or top-dose-only effect, or another doubt; inactive = no such curve, though single readings can be large; an effect the other way counts as inactive or inconclusive.
SMILES,RORgamma inh,TDP1 inh,TDP1 cell noCPT,DT40 TDP1 CPT,Gal4-VP16 FLuc
COc1cc(C(=O)NCc2nnc(SCC(=O)Nc3c(C)cc(C)cc3C)o2)cc(OC)c1OC,i,i,i,i,i
Cc1onc(-c2c(Cl)cccc2Cl)c1C(=O)N1CCCc2ccccc21,i,i,21µM,21µM,i
CCOc1ccccc1CNC(=O)CCCn1c(=O)c2cccn2c2cccnc21,nt,i,?,?,nt
CCc1cc2c(NCc3ccccc3)nc(C)nc2s1,?,nt,8.2µM,16.4µM,?
C=Cc1ccc(Cn2c(=O)n(-c3cccc(C)c3)c(=O)c3c2c2cc(C)ccc2n3C)cc1,nt,i,?,?,nt
O=C(N/C(=C/c1ccccc1Cl)C(=O)N1CCOCC1)c1ccccc1,nt,i,i,i,nt
Cn1cc(-c2nc3cnc(Oc4cccc(Cl)c4)nc3n(C3CC3)c2=O)c2ccccc21,i,nt,i,i,i
CCCNC(=O)CN1C(=O)NC(CCc2ccccc2)C1=O (configuration not stated),i,i,i,i,i
CCn1c(=O)c([N+](=O)[O-])c(NCCN(C)C)c2ccccc21,i,i,i,i,i
CCOC(=O)[C@@H]1[C@H]2COc3cc(OC)ccc3[C@H]2N2C(=O)N(c3ccc(C(F)(F)F)cc3)C(=O)[C@]12C,nt,i,21µM,15µM,nt
NC/C=C\C(=O)O,i,?,i,i,i
COc1cccc(NC(=O)CC(=O)Nc2ccc3nc4n(c(=O)c3c2)CCCCC4)c1,nt,i,i,i,nt
C=CC[n+]1c(-c2ccc(OCC)cc2)csc1NNC(=O)Nc1ccccc1,16µM,i,5.8µM,7.3µM,?
C=C(C)Cn1c(SCC(=O)c2ccc(OC)cc2)nc2sc3c(c2c1=O)CCCC3,nt,nt,12µM,10µM,nt
Cc1cccc(NC(=O)c2oc3ccccc3c2NC(=O)c2cc(=O)c3ccccc3o2)c1,nt,i,i,i,nt
CCC(=O)Nc1ccc(/C=C(\C(C)=O)C(=O)c2ccccc2)cc1,i,nt,23µM,?,i
Cc1ccc(C2=NNC3(CCOC(C)(C)C3)S2)cc1 (configuration not stated),5.6µM,i,i,i,7.9µM
Cc1ccc(N(Cc2ccco2)C(=O)c2ccc(N3CCCCC3)c([N+](=O)[O-])c2)cc1,?,i,5.8µM,21µM,i
COc1ccc(-c2csc3ncnc(N4CCN(c5ccccc5O)CC4)c23)cc1,?,i,16.4µM,?,?
C=CC(=O)Nc1cccc(Oc2ccnc(Nc3ccc(N4CCN(C)CC4)cc3)n2)c1,nt,nt,16µM,?,nt
COc1cc(/C=C2\SC(=O)NC2=O)ccc1Oc1ccc([N+](=O)[O-])cc1[N+](=O)[O-],?,i,16.4µM,18.4µM,i
COc1ccc(C(C)=O)cc1COC(=O)c1cc(=O)c2ccccc2o1,i,i,i,i,i
O=C(NCCCN1CCN(c2ccc(F)cc2)CC1)c1cc2c(s1)-c1ccccc1OC2,nt,i,nt,nt,nt
O=C(Cn1ncn2c(cc3ccccc32)c1=O)NCCCc1ccccc1,i,i,i,i,i
CCOc1ccc(Nc2nc(C)c(NC(=O)c3cccc(F)c3)c(Nc3ccc(OCC)cc3)n2)cc1,nt,i,0.52µM,0.65µM,nt
SMILES,RORgamma inh,TDP1 inh,TDP1 cell noCPT,DT40 TDP1 CPT,Gal4-VP16 FLuc
O=C1CS/C(=N/N=C2CCCC2)N1,7.94µM,i,i,i,?
COc1ccc(CNCC(=O)Nc2cc(C)nn2-c2nc(C)cc(C)n2)cc1OC,i,i,8.2µM,9.2µM,i
Cc1nn(-c2ccc(F)cc2)c(Cl)c1/C=C1\C(=O)Nc2ccccc21,i,i,8.2µM,6.5µM,i
Cc1oc2c(c1C(=O)NCCO)CCCC2,i,i,i,i,i
O=C(CSc1nc2ccccc2s1)N1c2ccccc2Sc2ccc(C(F)(F)F)cc21,i,i,15µM,?,i
CC(C)(C)OC(=O)C[C@@H]1C/C=C\C[C@H](CC(=O)N[C@H](CO)Cc2ccccc2)C(=O)N[C@H](Cc2ccccc2)COC1=O,nt,i,13µM,i,nt
CSc1nsc(SCC(=O)Nc2ccccc2)n1,i,i,?,i,i
COc1ccccc1C=NN=Cc1ccccc1O,nt,nt,i,i,nt
Cc1ccc(N/C=C/C(=O)c2ccco2)c(O)c1,i,nt,i,i,i
CN(c1ccccc1)S(=O)(=O)c1ccc(C(=O)N2CCCC(C(F)(F)F)C2)cc1 (configuration not stated),i,i,?,?,i
O=C(NCCCN1CCN(c2ccccc2)CC1)c1cc2c(s1)-c1ccccc1OC2,nt,i,23µM,?,nt
CC12CCC3C(CCC4CC(O)CCC43C)C1CC(O)C2 (configuration not stated),nt,nt,?,i,nt
CCc1ccc(NC(=O)c2ccc(CN3CC(=O)N4CCCCC4C3=O)cc2)cc1 (configuration not stated),nt,i,20.6µM,?,nt
Cc1ccc(C)c(Nc2cc(C(=O)NCCCN(C)C3CCCCC3)c3ccccc3n2)c1,nt,i,15µM,?,nt
N/C(=N\NC(=O)Nc1ccccc1)c1ccccn1,i,nt,i,i,i
CC(=O)c1ccc(N2CCN(C(=O)C3CCCN(S(=O)(=O)c4cnc[nH]4)C3)CC2)cc1 (configuration not stated),i,i,i,i,i
O=C(O)c1cc(-c2ccc3c(c2)OCO3)nc2ccc(Br)cc12,i,i,i,i,i
COc1cccc(CNC(=O)CCc2cn(Cc3ccccc3Cl)c3ccccc23)c1,nt,i,18.4µM,?,nt
Cc1ccccc1Oc1ccc2c(c1)[C@@H]1C[C@H](N(C)C(=O)c3ccco3)[C@H]([C@H](C)O)C(=O)N1CC2,nt,nt,18.4µM,?,nt
CCC(=O)n1nc(-c2cccnc2)nc1NCc1ccccc1,i,i,i,i,i
O=C(CSC1=NCCS1)Nc1ccc2ccccc2c1,i,i,i,i,i
CC1=NN(C(=O)c2ccc(C)o2)C(O)(c2ccccc2)C1 (configuration not stated),3.16µM,i,4.61µM,4.61µM,6.31µM
CC(=O)c1ccc(N2CCN(c3ccc(C(N)=O)cc3[N+](=O)[O-])CC2)cc1,i,i,?,?,i
Cc1cc(C(=O)CSc2nc3ccccc3[nH]2)c(C)n1Cc1ccco1,?,i,5.8µM,8.2µM,16µM
